# Results as given in PubChem BioAssay (NCI).
# The panel holds about 83,000 compounds, 20% with a hit somewhere; the sample as a whole holds those more often.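 Cell lines were cultured in 96-well plates, exposed to a single compound concentration, and assessed for percent growth 48 hours later.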 Values without a mark were called inactive. Calls of active or inactive are those of the source. The calls were made as follows: active = growth percent below 10; inactive = the rest.
# Test system: NCI-H522 lung
# Experiment: NCI-60 one-dose screen, 48 h (100 = growth as untreated, 0 = no growth, -100 = all killed)
# Settings: 10 µM unless noted
row,Compound,growth
1,Clc1ccc2oc3c(NCCCN4CCOCC4)c4ccccc4nc3c2c1,28.2%
2,CN(C)c1ccc(/C=C2\Cc3c(F)ccc(Br)c3C2=O)cc1,96.1%
3,O=C(N/N=C/c1ccc([N+](=O)[O-])s1)c1[nH]c2ccc(Br)cc2c1-c1ccccc1,-44.5% (active)
4,CC(O)C(NC(=O)C1CCCN1C(=O)CNC(=O)C1CC(=O)NCC(=O)NC(Cc2c[nH]c3ccccc23)C(=O)NC(Cc2ccc(O)cc2)C(=O)NCC(=O)NC(CO)C(=O)NC(CCC(N)=O)C(=O)NC(Cc2c[nH]c3ccccc23)C(=O)N1)C(=O)NCC(=O)NC(CCC(N)=O)C(=O)NC(CCCNC(=N)N)C(=O)NC(CC(=O)O)C(=O)O (stereo not given),94.9%
5,O=C(CN1CCOCC1)NNc1ncnc2ccccc12,-61% (active)
6,N#Cc1c(-c2ccc(Cl)cc2)nc(SCc2ccccc2)nc1N1CCNCC1,92.4%
7,Cn1cc(-c2cc(N)n3nc(-c4cn(C)c5ccc(F)cc45)cc3n2)c2cc(F)ccc21,28.6%
8,CS(=O)(=O)c1ccc(-c2nc3ccccn3c2/C=N/Nc2nc(-c3ccc(Cl)cc3)cs2)cc1,96.2%
9,O=c1/c(=C\c2ccc(-c3ccccc3)o2)sc2nc(-c3ccccc3)nn12,98.3%
10,Cc1nc(-c2cc3ccccc3oc2=O)ccc1C(=O)/C=C/c1ccccn1,58.6%
11,Nc1c(C(=O)Nc2ccc(C(F)(F)F)cc2)sc2nc(-c3cnccn3)cc(-c3cccs3)c12,88.5%
12,O=C1Nc2cc(Cl)ccc2/C1=C\c1ccc(OCc2ccc(Br)cc2F)cc1,-28.2% (active)
13,C=CCSc1ccc2c(c1)C(N1CCNCC1)=Nc1ccccc1O2,74% [8.25 µM]
14,COc1ccc(NC2=CC(=O)C(C)=C(C)C2=O)cc1,82.5%
15,CS(=O)(=O)c1ccc(-c2nc3ccccn3c2-c2nc3ccc([N+](=O)[O-])cc3[nH]2)cc1,92.4%
16,CCOC(=O)c1c(Nc2ccccc2)nn2c(-c3ccco3)c(C#N)cnc12,82.6%
17,COc1ccc(NC(=O)c2sc3nc(-c4cnccn4)cc(-c4cccs4)c3c2N)cc1,78.2%
18,CC(=O)c1ccc(Nc2nc(SC(C)C)nc(-c3ccccc3)c2C#N)cc1,86.8%

row,Compound,growth
1,COc1ccc(N/N=C/c2c(-c3ccc(S(C)(=O)=O)cc3)nc3ccccn23)cc1,3.48% (active)
2,O=C1C2=C(C(=O)c3c(O)cccc31)C(c1ccco1)c1sc(=O)[nH]c1S2 (stereo not given),-5.29% (active)
3,COc1ccc(/C=C2\SC(=Nc3cc(C)on3)NC2=O)cc1,100%
4,COc1ccc(-c2nc3ccc(-c4nnc(SCC(=O)Nc5ccc(C(=O)/C=C/c6ccccc6)cc5)o4)cc3[nH]2)cc1OC,98.4%
5,O=C(CSc1nnc(-c2ccc3nc(-c4ccc(Cl)cc4)[nH]c3c2)o1)Nc1ccc(C(=O)/C=C/c2ccc(Cl)cc2)cc1,88.4%
6,OC1CCN(CCCOc2c3ccccc3nc3c2oc2ccccc23)CC1,-48.6% (active)
7,Nc1cc(-c2c[nH]c3ccccc23)nc2cc(-c3c[nH]c4ccccc34)nn12,43%
8,N[C@@H](Cc1cn(-c2c3ccccc3nc3ccccc23)nn1)C(=O)O,105%
9,CCN1CCN(S(=O)(=O)c2oc(-c3ccc(Cl)cc3)nc2C#N)CC1,-63% (active)
10,OC1CCc2c(-c3ccc4ncnc(N5CCc6cc(F)c(Cl)cc65)c4c3)cncc21 (stereo not given),40.1%
11,O=C(N/N=C/c1ccc([N+](=O)[O-])o1)c1[nH]c2ccc(Br)cc2c1-c1ccccc1,-26.3% (active)
12,N#Cc1ccc(C(=O)CSc2nc(Nc3ccc(S(N)(=O)=O)cc3)c3ccccc3n2)cc1,99.8%
13,COc1cc(/C=C/C(=O)c2cc(OC)c(OC)c(OC)c2)ccc1Oc1nc(NCCO)nc(N2CCOCC2)n1,-11.1% (active)
14,NC(=O)c1c(NC(=O)c2ccc(C3CCCCC3)cc2)sc2c1CCC(=O)C2,-2.16% (active)
15,COc1cc2nc(-c3ccc(C(F)(F)F)cc3)cc(OCCCNCC3CCCO3)c2cc1OC (stereo not given),41.8%
16,Nc1c(C(=O)c2ccc(Br)cc2)oc2nc(-c3cnccn3)cc(-c3cccs3)c12,98.8%
17,Cc1sc2c(c1C)c(=O)nc1c(-c3nc(-c4ccc(F)cc4)no3)n[nH]n12,100%
